# Screens deposited in PubChem by several laboratories.
# Rows were chosen to be rich in hits. Some 1.8% of all compounds tested hit in one or more screens of this group.
# VLA-4 inh: inhibition in a human VLA-4 binding assay; inhibition, % (about 7 µM as worked out from the volumes in the protocol); hit rate 0.2% among 330,000; VLA-4 expressing cells, ligand binding flow cytometry; in the data active means inhibition above about 50%
# Target sequence (P13612 whole entry, looked up): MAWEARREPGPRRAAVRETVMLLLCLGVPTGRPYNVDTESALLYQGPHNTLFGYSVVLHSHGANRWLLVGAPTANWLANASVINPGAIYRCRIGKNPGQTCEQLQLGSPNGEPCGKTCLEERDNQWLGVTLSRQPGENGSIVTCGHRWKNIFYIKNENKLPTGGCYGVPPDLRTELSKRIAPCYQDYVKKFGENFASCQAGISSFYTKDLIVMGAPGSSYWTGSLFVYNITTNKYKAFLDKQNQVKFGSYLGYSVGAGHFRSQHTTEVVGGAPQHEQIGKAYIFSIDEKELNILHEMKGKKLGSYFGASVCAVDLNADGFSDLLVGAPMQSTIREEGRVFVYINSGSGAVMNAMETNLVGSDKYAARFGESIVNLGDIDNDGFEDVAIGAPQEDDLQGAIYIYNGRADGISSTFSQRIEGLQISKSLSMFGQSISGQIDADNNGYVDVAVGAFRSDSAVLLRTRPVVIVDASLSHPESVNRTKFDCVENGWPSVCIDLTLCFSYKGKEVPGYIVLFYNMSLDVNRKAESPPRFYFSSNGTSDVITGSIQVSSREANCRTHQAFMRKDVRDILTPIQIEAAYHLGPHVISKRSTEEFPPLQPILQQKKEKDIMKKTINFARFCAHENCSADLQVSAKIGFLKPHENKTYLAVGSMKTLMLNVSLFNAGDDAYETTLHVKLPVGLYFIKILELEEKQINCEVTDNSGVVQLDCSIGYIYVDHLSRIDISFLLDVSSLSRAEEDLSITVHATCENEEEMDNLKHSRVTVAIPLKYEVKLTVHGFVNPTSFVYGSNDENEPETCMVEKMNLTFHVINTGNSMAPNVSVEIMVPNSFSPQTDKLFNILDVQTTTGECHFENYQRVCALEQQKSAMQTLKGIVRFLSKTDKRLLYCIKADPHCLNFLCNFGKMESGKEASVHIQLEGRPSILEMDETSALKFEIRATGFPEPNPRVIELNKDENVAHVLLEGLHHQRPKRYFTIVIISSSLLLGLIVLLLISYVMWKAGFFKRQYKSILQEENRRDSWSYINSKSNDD
# A3G deaminase: APOBEC3G (human) deaminase inhibition. Q9HC16. recombinant A3G, ssDNA deamination FAM/TAMRA fluorescence. inhibition, % at 20 µM. hit rate 0.28% among 330,000. AID 493012;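 active means inhibition of at least 40% at 20 µM, with no more than 30% in the related APOBEC3A deaminase screen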;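 further: plate controls were DMSO wells with A3G for no effect and wells lacking A3G enzyme for full effect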
# APOBEC3A inh: blocks human APOBEC3A ssDNA deamination | inhibition, % at 20 µM | P31941 | recombinant A3A, FAM/TAMRA ssDNA deamination fluorescence | hit rate 0.41% among 330,000;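 active means at least 40% inhibition at 20 µM here, with at most 30% in a related deaminase screen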;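 further: plate controls were A3A with DMSO for no effect and wells lacking A3A enzyme for full effect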
# CendR NRP1 mod: modulators of CendR peptide binding to human neuropilin-1; hit rate 0.85% among 360,000; O14786; FAM-RPARPAR peptide binding to NRP-1, fluorescence polarization; AID 602438; inhibition, % at 25 µM;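 active means inhibition or corrected inhibition above about 18%, plus a signal ratio from 0.5 to 1.5, limit read from the data, passing the limit was not always enough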
# beta cell repl: inducers of beta-cell replication in MIN6 cells. MIN6 cells proliferation, ATPlite luminescence, 48 h; cells starved in 0.2% serum; 100% = growth in 10% serum. AID 2380. proliferation, % at 10 µM. hit rate 0.29% among 330,000;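 active means compounds whose signal lies at least 3.5 SD above the mean of all wells on their plate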;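 further: 0% = DMSO-treated cells in low-serum medium and 100% = 10% serum control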
# APOBEC3G confirm: confirmation of human APOBEC3G DNA deaminase inhibitors. shares compounds with A3G deaminase. recombinant A3G ssDNA deaminase, UDG/FAM-TAMRA fluorescence. inhibition, % at 20 µM. hit rate 72% among 890. AID 493152;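 active means inhibition reaching a set limit in any replicate at 20 µM, the limit being 80% of the first screen's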
# UDG ctr A3G: E. coli UDG inhibition in APOBEC3G counter-screen | shares compounds with A3G deaminase | UDG counterscreen, FAM/TAMRA oligo fluorescence | inhibition, % at 20 µM | 710 tested, under 10 active | AID 504715;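 active means compounds giving 40% or more inhibition at 20 µM in any one of the three replicates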;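 further: plate controls were DMSO wells with UDG and oligo for no effect and DMSO wells lacking both for full effect; inhibitors lower the FAM signal released by uracil excision and alkaline cleavage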
# The depositor's hits bear a star; i = inactive; / = no result shown; ! = repeats disagree.
SMILES,VLA-4 inh,A3G deaminase,APOBEC3A inh,CendR NRP1 mod,beta cell repl,APOBEC3G confirm,UDG ctr A3G
CCCC(C)NC(=O)C1c2ccccc2Oc2ccccc21 (centres undefined),3.7,-4.2,-7.6,0.6,-2.9,/,/
CCC(CC)c1nnc(NC(=O)COc2ccc3c(c2)OCO3)s1,9.4,45.1*,3.0,7.6,-2.0,47.1*,-0.1
COC(=O)[C@H](C)NC(=O)c1cc2c(cn1)[nH]c1ccccc12,-0.1,49.6*,0.5,-11.1,-5.2,76.9*,-1.9
Cc1ccc(CC(=O)NCCC(=O)O)cc1,-5.8,0.8,1.6,-0.6,-0.6,/,/
CC1(C)Cc2c(sc3ncn4c(=S)[nH]nc4c23)CO1,-10.9,41.6*,0.1,-14.5,0.8,74.0*,-3.0
CC(Sc1ccc2nnc(-c3ccc(F)cc3)n2n1)C(=O)O (centres undefined),-8.5,42.0*,0.4,-3.4,-4.7,52.0*,-3.3
CC1=CC=CC2=NC(=O)CC(C)(C(=O)N(CC(=O)NC3CCCC3)c3ccc(F)cc3)N12 (centres undefined),-3.3,-9.4,-5.4,6.8,-2.3,/,/
O=[N+]([O-])c1ccc(N2CCN(C(=S)c3cccc([N+](=O)[O-])c3)CC2)cc1,-8.5,65.7*,1.3,-1.1,-4.5,69.9*,-1.8
Cc1cc(OCC(=O)NCCN2CCOCC2)cc(C)c1Cl,9.2,79.5*,-5.2,-5.3,0.5,-11.9,-1.0
CCOC(=O)N1CCN(C(=O)CN(C)S(=O)(=O)c2ccc(F)cc2)CC1,4.5,0.9,-0.3,10.6,-3.1,/,/
O=C(CN(Cc1ccc(F)cc1)S(=O)(=O)c1ccccc1)N1CCCCC1,-1.3,81.1*,-2.0,1.5,-0.1,-21.6,-1.1
CCSc1ccc([C@@H]2[C@H]3C(=O)N(C)C(=O)[C@H]3[C@]3(C(=O)OC)CCCCN23)cc1OC,2.6,-7.8,-0.8,-15.0,-1.8,/,/
Cc1cc(=O)oc2cc(NC(=O)C3CCCC3)ccc12,1.2,56.8*,-1.6,-19.0,-3.2,4.0,3.7
S=c1[nH]nc(COc2ccccc2)n1/N=C/c1ccco1,-5.9,58.9*,-4.0,5.7,-1.6,71.4*,-2.3
CC(C)CC(=O)[C@@H](O)Cc1ccc(O)cc1,/,/,/,-1.5,/,/,/
Cc1ccc(-c2nnc(SCc3ccccc3F)o2)cc1,-11.9,0.5,5.2,8.1,1.0,/,/
COc1cccc2cc(-c3n[nH]c(=S)n3C)oc12,7.5,54.2*,-9.3,10.7,-0.6,80.3*,2.2
O=C(CNCc1ccc(F)cc1)Nc1ccc(C(=O)N2CCCCC2)cc1,12.9,-7.5,-5.6,-4.3,-2.0,/,/
CN(C)S(=O)(=O)c1cccc(NC(=O)COC(=O)c2cccnc2Cl)c1,-5.5,-8.4,-2.8,-4.8,-3.3,/,/
CCCS(=O)(=O)c1nc(S(=O)(=O)c2ccc(C)cc2)c(N2CCC(C)CC2)s1,-5.5,-9.1,-4.7,7.1,-2.5,/,/
CS(=O)(=O)N1CCC(C(=O)Nc2ccc(F)cc2)CC1,-12.2,-8.1,-6.5,5.3,-1.7,/,/
COc1ccc(-n2sc3ccccc3c2=O)cc1,/,/,/,-7.9,/,/,/
COc1ccccc1CC(=O)N1CCN(S(=O)(=O)c2ccccc2)CC1,-6.2,-7.8,-2.4,17.5,-2.9,/,/
C=CCC[C@H](Cc1ccc(F)cc1)C(=O)OC[C@@H](C)NC(=O)[C@@H](CC=C)CC(=O)N[C@H](CO)Cc1ccccc1,15.6,-3.8,-1.8,8.5,-5.7,/,/
CC(NC(=O)c1sc2cc([N+](=O)[O-])ccc2c1Cl)C(C)(C)C (centres undefined),8.7,54.8*,0.8,6.5,-5.7,69.1*,-3.5
SMILES,VLA-4 inh,A3G deaminase,APOBEC3A inh,CendR NRP1 mod,beta cell repl,APOBEC3G confirm,UDG ctr A3G
O=C(Cc1ccccc1)Nn1c(-c2ccccc2)nc2ccccc2c1=O,-10.4,3.2,0.0,2.9,0.0,/,/
O=C(CCc1nc(-c2ccccc2)c(-c2ccccc2)o1)OCc1ccc(Cl)cc1,1.4,-4.0,-1.6,-15.6,-4.2,/,/
COCCCC/C(=N\OCCN)c1ccc(C(F)(F)F)cc1,12.1,81.0*!,0.3,-7.0,-3.8,-5.8,-0.1
Oc1cccc2cc3cccc(O)c3c(O)c12,8.5,55.0*,13.3,9.4,-0.5,61.8*,-1.7
COc1ccc(NC(=S)c2ccc3ccccc3n2)cc1,0.0,62.3*,-0.8,-6.6,0.7,62.5*,-4.1
Cc1cc(C)n(CCc2nc(-c3ccc(C)o3)cs2)n1,12.2,47.2*,2.0,-8.2,-5.1,39.8*,/
CC1Sc2ccc(C(=O)NCc3ccccn3)cc2NC1=O (centres undefined),0.5,54.6*,2.7,-6.1,-6.5,32.9*,-2.8
O=C(O)c1ccccc1C(=O)Nc1n[nH]c(=S)s1,3.2,64.2*,1.8,-11.1,0.9,44.3*,-2.4
CCc1cccc(C)c1NC(=S)NCc1ccc2c(c1)cc(C)n2C,-3.0,40.4*,-3.2,-17.8,-7.3,-1.4,2.0
C=CCn1c(OCc2ccccc2)n[nH]c1=S,-9.4,40.9*,-3.2,-0.2,-2.4,67.4*,-2.0
COc1cc(C(C)=O)ccc1OCC(=O)Nc1ccc(Cl)c(S(=O)(=O)N2CCOCC2)c1,3.5,-8.4,-5.9,-0.5,-3.2,/,/
O=C(CSc1ccc([N+](=O)[O-])cc1)Nc1cccc(S(=O)(=O)Nc2ccccc2F)c1,6.4,44.4*,-3.3,5.4,-5.8,23.1*,-5.2
C=CCn1c(-c2cccc([N+](=O)[O-])c2)n[nH]c1=S,-2.1,43.0*,-1.9,8.7,-3.9,68.0*,5.5
CCOC(=O)c1cc(-c2ccccc2)sc1NC(=O)c1ccc(OC)c(OC)c1,12.5,56.9*,0.6,3.6,-4.3,47.1*,-2.5
CC1(C)Cc2c(c(N3CCOCC3)nc3sc(C(=O)N4CCCCC4)c(N)c23)CO1,-1.8,46.8*,0.2,-8.3,0.2,28.4*,4.4
COC(=O)C1CC2=C(CCCC2=O)NC1=O (centres undefined),/,/,/,-2.0,/,/,/
O=C(/C=C/c1ccc2c(c1)OCO2)c1cccnc1,4.9,-9.7,-3.8,5.3,-3.0,/,/
Cc1cc(C)cc(N(CC(=O)NC2CCCC2)S(=O)(=O)c2c(C)[nH]c(=O)[nH]c2=O)c1,1.6,-2.2,-1.3,4.6,1.1,/,/
Cc1ccc(C)c(-n2sc3ccc(F)cc3c2=O)c1,-8.4,55.9*,0.2,0.4,-7.3,61.2*,-3.0
CN(C)S(=O)(=O)c1cc(NC(=O)CNCCN2CCOCC2)ccc1Cl,-2.5,-8.1,1.4,-0.1,1.4,/,/
CC1CCN(C(=S)c2ccccc2O)CC1,-2.7,49.1*,2.6,5.5,-0.3,42.4*,2.1
NC(=O)c1c(NC(=O)CCCn2cnc([N+](=O)[O-])n2)sc2c1CCCC2,2.8,59.2*,4.0,-4.5,-1.3,41.4*,2.9
O=C1CC(c2ccc(O)c(O)c2)Oc2c1ccc(O)c2O (centres undefined),10.0,41.1*,25.4,-5.6,3.7,54.5*,/
CC(=O)c1cccc(NC(=S)N2CCN(S(=O)(=O)c3ccccc3)CC2)c1,-3.3,-5.2,-3.4,10.2,-0.9,/,/
